PubChem BioAssay (NCI)
About 83,000 compounds went through this panel and 20% of them were active in at least one assay; those are over-represented in the sample as a whole.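 Interpretation: 100, growth as untreated; towards 0, rising growth inhibition; 0, no net growth; 0 to -100, cell death. Compounds scoring below 10 were considered active.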 A number with no mark means an inactive call. Activity calls are given as the source filed them.

How the values were obtained:
Assay in all cases: NCI-60 one-dose screen, 48 h (100 = growth as untreated, 0 = no growth, -100 = all killed)
Settings in all cases: 10 µM unless noted
[1] = tested on: SR leukemia
[2] = tested on: RPMI-8226 leukemia
[3] = tested on: OVCAR-8 ovarian
[4] = tested on: OVCAR-5 ovarian
[5] = tested on: OVCAR-4 ovarian
[6] = tested on: SK-OV-3 ovarian
[7] = tested on: IGROV1 ovarian
[8] = tested on: OVCAR-3 ovarian
[9] = tested on: HS 578T breast
[10] = tested on: NCI/ADR-RES ovarian
[11] = tested on: T-47D breast
[12] = tested on: BT-549 breast
[13] = tested on: MDA-MB-435 melanoma
[14] = tested on: SW-620 colon
[15] = tested on: MCF7 breast
[16] = tested on: HCT-116 colon
[17] = tested on: HCC-2998 colon
[18] = tested on: KM12 colon

Row | SMILES | growth [1] | growth [2] | growth [3] | growth [4] | growth [5] | growth [6] [%] | growth [7] | growth [8] | growth [9] | growth [10] | growth [11] | growth [12] | growth [13] | growth [14] | growth [15] | growth [16] | growth [17] | growth [18]
1 | N/C(=N\OC(=O)c1ccccc1)C(C(=O)NOC(=O)c1ccccc1)C1CCCCC1 (stereo not given) | 4.57% (active) | 41.5% | 65.8% | 92.2% | 72.8% | 108 | -56.2% (active) | 66.9% | 26.7% | 45.2% | 72.1% | 74.4% | 38.9% | 82.1% | 65.6% | 36.7% | 98% | 19.9%
2 | Clc1nnc2c3ccccc3ccn12 | 106% | 99.6% | 99.1% | 103% | 111% | 95.1 | 113% | 112% | 103% | 112% | 108% | 97.9% | 111% | 96.7% | 107% | 103% | 115% | 109%
3 | O=C(/C=C/c1ccccc1)c1c[nH]c2ccccc2c1=O | 10.8% | -15.9% (active) | -13.3% (active) | 3.5% (active) | 42.1% | 11.6 | -11.5% (active) | -60.9% (active) | -18.8% (active) | 0.29% (active) | 17.3% | -4.65% (active) | -18.4% (active) | -6.91% (active) | 10.6% | 0.346% (active) | 51.3% | 1.5% (active)
4 | C=CCCCCOc1cccc(/C=C2\N=C3SCCCN3C2=O)c1 | 125% | 103% | 101% | 106% | 87.6% | 97.7 | 88.6% | 107% | 112% | 95.6% | -2.85% (active) | 94.4% | 106% | 103% | 88.9% | 86.2% | 100% | 98.4%
5 | N/C(=N\OC(=O)c1ccccc1)C(Cc1ccccc1)C(=O)NOC(=O)c1ccccc1 (stereo not given) | 6.24% (active) | 16.4% | 38% | 101% | 66.8% | 103 | -63.2% (active) | 51.3% | -14.5% (active) | 18.3% | 76.1% | 26.4% | 5.12% (active) | 65.3% | 51.3% | 2.08% (active) | 96.4% | 24.2%
6 | CCCC(CCC)(C(N)=O)C(=O)O | 111% | 112% | 102% | 99.6% | 101% | 105 | 119% | 110% | 106% | 107% | 111% | 98.7% | 102% | 103% | 109% | 102% | 100% | 106%
7 | CS(=O)(=O)c1ccc(C(=O)N/N=C/c2ccccc2O)cc1 | 20.4% | 48.7% | 27.9% | 64.7% | 43.6% | 39.9 | 41% | 22.8% | 81.5% | 29.9% | 52.4% | 53% | 59.7% | 43.3% | 22.5% | 29.1% | 47.3% | 34.1%
8 | COc1cc(C2CC(c3ccc(C)cc3)=NN2C=O)ccc1Oc1nc2c(c(=O)n(C)c(=O)n2C)n1C (stereo not given) | 85.7% | 72.1% | 92.4% | 102% | 77.8% | 124 | 82.6% | 105% | 80.2% | 63% | 80% | 97.9% | 62.7% | 102% | 77.1% | 81.8% | 86.6% | 77.9%
9 | O=C(/C=C/c1cn(-c2ccccc2)nc1-c1ccccc1)OCc1cn(-c2cccc([N+](=O)[O-])c2)nn1 | 87.4% | 80.4% | 82.6% | 94.1% | 83.3% | 83.5 | 98.2% | 96.8% | 89.9% | 95.4% | 78.2% | 94.7% | 94% | 90.6% | 86.8% | 82.3% | 96.7% | 98.6%
10 | C=C(C)[C@@H]1CC[C@]2(C(=O)NC(COC(=O)C(Cl)Cl)(COC(=O)C(Cl)Cl)COC(=O)C(Cl)Cl)CC[C@]3(C)[C@H](CC[C@@H]4[C@@]5(C)CC[C@H](OC(C)=O)C(C)(C)[C@@H]5CC[C@]43C)[C@@H]12 | 20.4% | 2.68% (active) | 73.6% | 80.7% | 54.5% | 82.1 | 84.3% | 57.5% | 71.5% | 71% | 31.9% | 80.4% | 73.6% | 62.1% | 21.4% | -16.7% (active) | 66.1% | 36.8%
11 | COc1cccc(/C(C)=N/NC(=O)CSc2nc3ccccc3c(=O)n2CCc2ccc(S(N)(=O)=O)cc2)c1 | -1.96% (active) | 4.78% (active) | 7.61% (active) | 73.2% | -7.35% (active) | 43.7 | 77.1% | 20% | 29.8% | 74.7% | 40% | 62.9% | 38.4% | 30.7% | 20.5% | -50.5% (active) | 69.1% | 14%
12 | COc1ccc(NC(=O)Cn2c(=O)sc3c(-c4ccc(Cl)cc4)cc(-c4ccc(Cl)cc4)nc32)cc1 | 63.3% | 116% | 107% | 111% | 98.3% | 102 | 92.3% | 115% | 108% | 89.2% | 79.9% | 87.6% | 102% | 99.6% | 89.2% | 88.1% | 104% | 99.7%
13 | C=C[C@H]1CCC/C=C/[C@@H]2C[C@H](O)C[C@H]2[C@H](O)/C=C/C(=O)O1 | 0.87% (active) | -4.42% (active) | 2.59% (active) | 13.4% | 8% (active) | 26.3 | -0.584% (active) | -62.7% (active) | 18.8% | 5.21% (active) | -14% (active) | 0.705% (active) | 15% | -63.8% (active) | -50.1% (active) | -76.9% (active) | -62.4% (active) | -59.2% (active)
14 | CC1OC(n2c3ccccc3c3c4c(c5c6ccccc6[nH]c5c32)C(=O)N(CCN[C@H]2CCC[C@@H]2N)C4=O)CC(O)C1O (stereo not given in full) | -1.11% (active) | 4.77% (active) | 27.7% | 80.4% | 34.9% | 40.7 | 36.4% | 52.7% | 52.3% | 88.2% | 29% | 46.9% | 29.2% | 17.4% | 6.49% (active) | 24.6% | 17% | 20.2%
15 | O=C(Nc1cccc(N=Cc2c(O)ccc3ccccc23)c1)c1ccccc1 | 101% | 94.6% | 93% | 108% | 88.1% | 90.4 | 101% | 103% | 97.4% | 103% | 85.2% | 85.3% | 101% | 98.6% | 86.3% | 93.9% | 102% | 95.6%
